Test results taken from ChEMBL document CHEMBL2218924, “A broad activity screen in support of a chemogenomic map for kinase signalling research and drug discovery” (Biochem J, 2013).

Experiments:
[1] = biological target: Tyrosine-protein kinase Fer (Homo sapiens) (UniProt P16591); conditions: at 10 µM
[2] = biological target: Tyrosine-protein kinase Fes/Fps (Homo sapiens) (UniProt P07332); conditions: at 1 µM
[3] = biological target: Tyrosine-protein kinase Fes/Fps (Homo sapiens) (UniProt P07332); conditions: at 10 µM
[4] = biological target: Tyrosine-protein kinase Fgr (Homo sapiens) (UniProt P09769); conditions: at 1 µM
[5] = biological target: Tyrosine-protein kinase Fgr (Homo sapiens) (UniProt P09769); conditions: at 10 µM
[6] = biological target: Vascular endothelial growth factor receptor 1 (Homo sapiens) (UniProt P17948); conditions: at 1 µM
[7] = biological target: Vascular endothelial growth factor receptor 1 (Homo sapiens) (UniProt P17948); conditions: at 10 µM
[8] = biological target: Receptor-type tyrosine-protein kinase FLT3 (Homo sapiens) (UniProt P36888); conditions: at 1 µM
[9] = biological target: Receptor-type tyrosine-protein kinase FLT3 (Homo sapiens) (UniProt P36888); conditions: at 10 µM
[10] = biological target: Vascular endothelial growth factor receptor 3 (Homo sapiens) (UniProt P35916); conditions: at 1 µM
Chain of Vascular endothelial growth factor receptor 3 (Homo sapiens) (P35916 whole entry): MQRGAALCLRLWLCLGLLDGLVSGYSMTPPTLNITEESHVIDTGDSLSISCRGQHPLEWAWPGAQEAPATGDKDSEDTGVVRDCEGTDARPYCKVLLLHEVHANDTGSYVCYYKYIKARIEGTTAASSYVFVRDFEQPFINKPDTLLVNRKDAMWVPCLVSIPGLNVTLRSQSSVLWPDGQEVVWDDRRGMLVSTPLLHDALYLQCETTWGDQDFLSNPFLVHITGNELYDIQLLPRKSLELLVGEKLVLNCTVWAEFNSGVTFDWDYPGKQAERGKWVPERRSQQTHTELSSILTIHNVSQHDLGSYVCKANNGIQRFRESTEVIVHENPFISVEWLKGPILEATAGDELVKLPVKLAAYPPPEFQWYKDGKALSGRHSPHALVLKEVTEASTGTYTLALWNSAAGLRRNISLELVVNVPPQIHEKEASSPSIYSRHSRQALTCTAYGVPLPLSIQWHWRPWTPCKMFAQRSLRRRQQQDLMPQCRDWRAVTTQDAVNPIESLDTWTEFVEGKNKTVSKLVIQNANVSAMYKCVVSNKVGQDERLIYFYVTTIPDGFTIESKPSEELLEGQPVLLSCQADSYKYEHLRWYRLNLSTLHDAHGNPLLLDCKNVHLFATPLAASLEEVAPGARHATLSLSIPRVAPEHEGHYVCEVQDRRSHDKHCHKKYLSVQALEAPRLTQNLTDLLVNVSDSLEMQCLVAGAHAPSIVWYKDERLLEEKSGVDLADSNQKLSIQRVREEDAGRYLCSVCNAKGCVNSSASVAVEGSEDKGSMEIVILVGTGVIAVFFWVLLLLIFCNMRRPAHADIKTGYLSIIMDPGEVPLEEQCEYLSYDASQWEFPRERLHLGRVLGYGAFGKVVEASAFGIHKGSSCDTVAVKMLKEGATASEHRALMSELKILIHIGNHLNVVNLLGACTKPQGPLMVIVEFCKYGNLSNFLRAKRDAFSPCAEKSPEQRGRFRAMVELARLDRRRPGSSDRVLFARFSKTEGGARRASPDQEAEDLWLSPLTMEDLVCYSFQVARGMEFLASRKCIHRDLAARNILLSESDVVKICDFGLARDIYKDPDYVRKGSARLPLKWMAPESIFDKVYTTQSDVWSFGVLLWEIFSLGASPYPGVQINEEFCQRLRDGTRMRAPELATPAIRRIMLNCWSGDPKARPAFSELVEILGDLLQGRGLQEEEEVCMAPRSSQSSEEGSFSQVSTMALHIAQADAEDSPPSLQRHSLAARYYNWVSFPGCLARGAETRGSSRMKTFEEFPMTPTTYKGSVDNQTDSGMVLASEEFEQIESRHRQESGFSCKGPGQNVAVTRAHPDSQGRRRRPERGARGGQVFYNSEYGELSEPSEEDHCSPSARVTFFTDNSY

Chain of Receptor-type tyrosine-protein kinase FLT3 (Homo sapiens) (P36888 whole entry): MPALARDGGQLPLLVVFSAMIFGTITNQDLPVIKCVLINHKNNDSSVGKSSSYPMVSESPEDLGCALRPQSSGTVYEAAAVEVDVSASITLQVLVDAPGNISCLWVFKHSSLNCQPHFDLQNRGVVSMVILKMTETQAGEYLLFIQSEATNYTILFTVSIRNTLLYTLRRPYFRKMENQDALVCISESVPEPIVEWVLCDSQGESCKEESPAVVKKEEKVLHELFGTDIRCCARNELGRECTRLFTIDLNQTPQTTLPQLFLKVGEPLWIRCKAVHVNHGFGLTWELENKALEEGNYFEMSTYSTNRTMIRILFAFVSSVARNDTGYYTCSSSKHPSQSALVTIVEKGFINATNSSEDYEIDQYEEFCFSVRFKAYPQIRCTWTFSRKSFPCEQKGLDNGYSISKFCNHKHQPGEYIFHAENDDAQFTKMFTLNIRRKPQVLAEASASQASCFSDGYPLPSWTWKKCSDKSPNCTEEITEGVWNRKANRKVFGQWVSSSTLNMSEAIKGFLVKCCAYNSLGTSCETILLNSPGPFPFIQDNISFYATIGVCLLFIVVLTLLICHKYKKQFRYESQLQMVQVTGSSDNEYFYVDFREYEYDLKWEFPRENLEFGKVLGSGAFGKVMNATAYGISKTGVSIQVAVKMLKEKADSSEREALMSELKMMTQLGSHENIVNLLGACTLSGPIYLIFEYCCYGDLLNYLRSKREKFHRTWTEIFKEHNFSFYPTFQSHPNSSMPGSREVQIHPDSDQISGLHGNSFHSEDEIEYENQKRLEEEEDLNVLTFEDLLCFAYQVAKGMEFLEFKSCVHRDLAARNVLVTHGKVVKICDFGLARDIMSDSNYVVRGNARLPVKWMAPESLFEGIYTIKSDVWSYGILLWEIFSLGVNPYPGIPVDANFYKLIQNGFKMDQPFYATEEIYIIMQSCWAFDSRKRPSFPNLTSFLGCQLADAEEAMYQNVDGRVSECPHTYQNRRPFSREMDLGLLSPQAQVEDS
Chain of Tyrosine-protein kinase Fes/Fps (Homo sapiens) (P07332 whole entry): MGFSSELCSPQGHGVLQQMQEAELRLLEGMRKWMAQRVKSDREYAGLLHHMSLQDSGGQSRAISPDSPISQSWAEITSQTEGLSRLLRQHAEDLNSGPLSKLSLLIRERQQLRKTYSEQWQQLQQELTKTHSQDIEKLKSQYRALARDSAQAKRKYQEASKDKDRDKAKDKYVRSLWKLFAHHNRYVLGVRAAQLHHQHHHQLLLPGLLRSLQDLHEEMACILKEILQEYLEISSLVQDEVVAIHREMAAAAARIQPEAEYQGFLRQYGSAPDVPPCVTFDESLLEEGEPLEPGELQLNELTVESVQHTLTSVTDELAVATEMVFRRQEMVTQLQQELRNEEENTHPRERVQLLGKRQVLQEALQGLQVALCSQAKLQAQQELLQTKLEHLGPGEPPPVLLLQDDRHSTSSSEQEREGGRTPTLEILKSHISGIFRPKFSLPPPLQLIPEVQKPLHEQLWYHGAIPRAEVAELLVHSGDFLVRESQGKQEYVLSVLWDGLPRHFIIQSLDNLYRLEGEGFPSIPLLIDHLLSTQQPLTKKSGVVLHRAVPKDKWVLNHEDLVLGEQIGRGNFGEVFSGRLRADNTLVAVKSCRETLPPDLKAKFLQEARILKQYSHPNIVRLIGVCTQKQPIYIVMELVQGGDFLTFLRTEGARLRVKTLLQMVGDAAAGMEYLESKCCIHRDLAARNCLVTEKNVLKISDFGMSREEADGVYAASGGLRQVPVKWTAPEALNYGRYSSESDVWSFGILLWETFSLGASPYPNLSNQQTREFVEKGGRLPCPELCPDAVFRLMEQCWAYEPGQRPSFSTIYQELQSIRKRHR
Chain of Vascular endothelial growth factor receptor 1 (Homo sapiens) (P17948 whole entry): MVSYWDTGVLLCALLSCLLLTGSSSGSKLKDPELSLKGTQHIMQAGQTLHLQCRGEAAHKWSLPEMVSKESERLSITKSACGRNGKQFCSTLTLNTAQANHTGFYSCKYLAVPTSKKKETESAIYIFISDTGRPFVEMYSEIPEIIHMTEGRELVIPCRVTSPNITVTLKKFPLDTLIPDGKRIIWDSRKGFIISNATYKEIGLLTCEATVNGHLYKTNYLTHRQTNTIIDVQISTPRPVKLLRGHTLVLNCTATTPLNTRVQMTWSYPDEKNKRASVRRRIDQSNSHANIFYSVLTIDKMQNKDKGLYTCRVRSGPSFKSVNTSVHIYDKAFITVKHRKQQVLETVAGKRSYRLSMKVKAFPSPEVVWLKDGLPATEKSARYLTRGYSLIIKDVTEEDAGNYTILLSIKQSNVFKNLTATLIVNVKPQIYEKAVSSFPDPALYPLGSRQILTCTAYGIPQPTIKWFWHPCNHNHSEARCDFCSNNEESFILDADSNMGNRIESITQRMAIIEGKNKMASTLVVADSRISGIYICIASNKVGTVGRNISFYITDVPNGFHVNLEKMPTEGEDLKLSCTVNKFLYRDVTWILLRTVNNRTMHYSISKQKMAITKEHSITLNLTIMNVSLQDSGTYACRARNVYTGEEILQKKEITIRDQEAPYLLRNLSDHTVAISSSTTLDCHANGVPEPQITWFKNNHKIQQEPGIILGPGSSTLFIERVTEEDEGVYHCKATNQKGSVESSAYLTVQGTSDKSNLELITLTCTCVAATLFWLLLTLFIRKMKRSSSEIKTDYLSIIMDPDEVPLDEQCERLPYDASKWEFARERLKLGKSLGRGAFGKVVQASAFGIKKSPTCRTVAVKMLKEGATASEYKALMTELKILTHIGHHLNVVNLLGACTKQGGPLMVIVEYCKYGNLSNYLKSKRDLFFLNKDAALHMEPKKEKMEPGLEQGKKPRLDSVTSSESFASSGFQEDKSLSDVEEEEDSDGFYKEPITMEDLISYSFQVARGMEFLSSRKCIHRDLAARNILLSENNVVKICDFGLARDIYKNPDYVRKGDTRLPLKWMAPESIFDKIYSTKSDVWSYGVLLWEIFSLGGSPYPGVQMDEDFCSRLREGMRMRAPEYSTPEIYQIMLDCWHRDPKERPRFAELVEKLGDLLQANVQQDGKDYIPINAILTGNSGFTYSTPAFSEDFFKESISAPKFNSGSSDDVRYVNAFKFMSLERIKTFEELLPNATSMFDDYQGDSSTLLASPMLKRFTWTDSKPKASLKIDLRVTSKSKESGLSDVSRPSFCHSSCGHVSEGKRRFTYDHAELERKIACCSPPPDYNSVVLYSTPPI
Chain of Tyrosine-protein kinase Fgr (Homo sapiens) (P09769 2-529 limits assumed): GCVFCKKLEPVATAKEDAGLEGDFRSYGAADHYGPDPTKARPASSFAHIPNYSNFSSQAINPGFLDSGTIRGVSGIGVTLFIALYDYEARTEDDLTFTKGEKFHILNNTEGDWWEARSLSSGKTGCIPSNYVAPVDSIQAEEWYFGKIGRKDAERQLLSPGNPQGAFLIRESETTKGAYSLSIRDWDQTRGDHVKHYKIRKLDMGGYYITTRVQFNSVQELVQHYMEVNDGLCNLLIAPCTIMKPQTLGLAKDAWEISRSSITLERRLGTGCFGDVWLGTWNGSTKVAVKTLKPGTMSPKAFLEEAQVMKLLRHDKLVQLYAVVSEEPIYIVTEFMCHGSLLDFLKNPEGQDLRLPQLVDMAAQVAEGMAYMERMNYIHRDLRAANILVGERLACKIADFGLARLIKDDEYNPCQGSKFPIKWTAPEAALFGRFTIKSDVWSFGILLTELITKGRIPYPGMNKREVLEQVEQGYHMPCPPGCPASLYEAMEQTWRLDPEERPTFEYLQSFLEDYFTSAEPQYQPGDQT

Row | SMILES | residual activity [1] [%] | residual activity [2] [%] | residual activity [3] [%] | residual activity [4] [%] | residual activity [5] [%] | residual activity [6] [%] | residual activity [7] [%] | residual activity [8] [%] | residual activity [9] [%] | residual activity [10] [%]
1 | O=Nc1c(-c2c(O)[nH]c3ccccc23)[nH]c2ccccc12 | 53 | 72 | 30 | 8 | 1 | 1 | 0 | 1 | 0 | -1
2 | COc1ccc(OC)c2c(=S)c3ccccc3[nH]c12 | 92 | 89 | 103 | 94 | 99 | 90 | 77 | 83 | 73 | 89
3 | COc1ccc(CNc2nc(N(CCO)CCO)nc3c2ncn3C(C)C)cc1 | 86 | 62 | 23 | 77 | 85 | 88 | 55 | 85 | 74 | 62
4 | CN(C)CCCn1cc(C2=C(c3c[nH]c4ccccc34)C(=O)NC2=O)c2ccccc21 | 81 | 125 | 14 |  | 55 |  |  |  |  | 
5 | N#CCCc1ccc2c(c1)-c1[nH]c3ccc([N+](=O)[O-])cc3c1CC(=O)N2 |  | 16 | 5 | 15 | 6 | 24 | 11 | 19 | 8 | 10
6 | CC(C)n1cnc2/c(=N/c3cccc(Cl)c3)nc(NCCO)[nH]c21 | 47 | 58 | 12 | 48 | 12 | 68 | 30 | 20 | 1 | 42
7 | O=C1Nc2ccccc2/C1=C1/Nc2ccccc2/C1=N\OCCC(O)CO (stereo unspecified) | 35 | 71 | 48 | 3 | 3 | 1 | 0 | 0 | 0 | -1
8 | CO[C@H]1[C@@H](OC)C[C@H](C)[C@@H](OC)C2=CC(=O)C=C(NC(=O)/C(C)=C/C=C/[C@H](OC)[C@@H](OC(N)=O)/C(C)=C/[C@@H]1C)C2=O | 99 | 111 |  | 99 | 100 | 86 | 95 | 85 | 76 | 92
9 | Nc1nc(Nc2ccc(S(N)(=O)=O)cc2)nn1C(=S)Nc1c(F)cccc1F | 1 | 2 | 1 | 9 | 1 | 0 | -1 | 2 | 1 | 0
10 | Oc1c2ccccc2c2c3c(cccc13)N=N2 | 51 | 34 | 6 | 75 | 38 | 26 | 2 | 6 | 1 | 2
11 | c1ccc(-c2n[nH]c3c2oc2ccccc23)cc1 |  |  |  |  | 49 | 13 | 1 | 6 | 0 | 3
12 | O=[N+]([O-])c1ccc(-c2nc(-c3ccc(F)cc3)c(-c3ccncc3)[nH]2)cc1 |  | 100 | 116 | 103 | 96 | 77 | 46 | 104 | 90 | 78
13 | O=c1cc(-c2cccc3c2Sc2ccccc2S3)oc(N2CCOCC2)c1 | 83 | 94 | 96 | 99 | 93 | 95 | 85 | 85 | 83 | 97
14 | COc1cc2ncc(-c3ccccc3)nc2cc1OC | 99 | 126 | 87 |  |  | 95 | 67 | 57 | 16 | 71
15 | Cc1ccc(NC2=CC(=O)c3sc(C)nc3C2=O)cc1 | 96 | 97 | 104 | 90 | 109 | 96 | 91 | 85 | 81 | 95
16 | O=C1Nc2ccc(Br)cc2/C1=C\c1cc2c([nH]1)CCCC2 |  | 107 | 78 |  | 72 | 17 | 20 | 3 | 1 | 1
17 | O=C1Nc2cc(Br)ccc2/C1=C1/Nc2ccccc2/C1=N\O | 45 | 79 | 100 | 1 | 2 | -1 | 1 | 1 | 1 | 1
18 | c1ccc2c(-c3ccncc3)c[nH]c2c1 | 97 | 111 | 72 |  | 91 | 85 | 63 | 107 | 78 | 91
19 | c1ccc(-c2n[nH]cc2-c2ccnc3ccccc23)nc1 |  | 107 | 80 | 90 | 51 | 36 | 7 | 48 | 23 | 37

Row | SMILES | residual activity [1] [%] | residual activity [2] [%] | residual activity [3] [%] | residual activity [4] [%] | residual activity [5] [%] | residual activity [6] [%] | residual activity [7] [%] | residual activity [8] [%] | residual activity [9] [%] | residual activity [10] [%]
20 | Cc1ccc(S(=O)(=O)/C=C/C#N)cc1 | 99 | 97 | 108 | 108 | 105 | 96 | 100 |  | 89 | 98
21 | CC(=O)c1ccc(N2CCOCC2)cc1O |  | 133 | 94 | 110 | 102 | 106 | 97 | 102 | 86 | 93
22 | CN(C)c1ccc(/C=C2\C(=O)Nc3ccccc32)cc1 | 82 | 113 | 79 | 90 | 44 | 14 | 2 | 4 | 1 | 3
23 | COc1ccc(C(=O)Nc2sc3c(c2C(N)=O)CCCC3)cc1OC | 91 | 123 |  | 110 | 93 | 72 | 81 | 32 | 35 | 10
24 | CO[C@@H]1[C@H](N(C)C(=O)c2ccccc2)C[C@H]2O[C@]1(C)n1c3ccccc3c3c4c(c5c6ccccc6n2c5c31)C(=O)NC4 | 14 | 15 | 9 | 7 | 4 | 4 | 1 |  |  | 1
25 | Cc1nc2cc3nc(-c4cccs4)cnc3cc2n1C | 105 | 134 | 88 | 109 | 69 | 40 | 3 | 15 | 1 | 24
26 | C[C@@H](N)[C@H]1CC[C@H](C(=O)Nc2ccncc2)CC1 |  | 108 | 108 | 103 | 90 | 118 | 108 | 97 | 95 | 100
27 | Nc1n[nH]c2nnc(-c3c(-c4ccccc4)nn4ccccc34)cc12 | 66 | 85 | 86 | 86 | 50 | 71 | 23 | 72 | 22 | 76
28 | Cc1cc2ncc(-c3ccccc3)nc2cc1C |  | 107 | 93 |  | 91 | 85 | 83 | 47 | 25 | 58
29 | Cc1cccc(-c2[nH]c(C(C)(C)C)nc2-c2ccc3c(c2)OCO3)n1 |  |  | 87 |  | 88 | 86 | 84 |  | 87 | 99
30 | Cn1cc(/C=C2\C(=O)Nc3ccc(S(N)(=O)=O)cc32)c2ccccc21 | 9 | 40 | 15 | 9 | 10 | 22 | 9 | 1 | -1 | 11
31 | Cc1cncc2cccc(S(=O)(=O)N3CCCN(C(=O)CN)C[C@H]3C)c12 |  |  |  | 99 | 53 | 82 | 63 | 100 | 86 | 78
32 | CC(=O)O/N=C1\C(=C2\C(=O)Nc3cc(Br)ccc32)Nc2ccccc21 | 92 | 107 | 97 | 10 | -1 | 24 | 1 | 3 | 0 | 2
33 | Nc1ccc2ncnc(NCCc3ccc(Oc4ccccc4)cc3)c2c1 | 84 | 91 | 87 | 84 |  | 54 | 26 | 33 | 9 | 15
34 | CCN(CC)CCCCN1c2ccccc2Oc2ccc(Cl)cc21 | 102 | 129 | 88 | 111 | 95 | 115 | 112 | 98 | 74 | 96
35 | COc1cc2ncnc(Nc3ccc(NC(=O)c4ccccc4)cc3)c2cc1OC | 94 |  | 90 | 71 | 25 | 101 | 72 | 97 | 92 | 76
36 | N#CC(C#N)=C(N)/C(C#N)=C/c1ccc(O)cc1 |  |  | 91 |  | 96 | 96 | 90 | 100 | 86 | 94
37 | N#C/C(=C(\N)Sc1ccc(N)cc1)c1ccccc1C(F)(F)F | 79 | 93 | 100 | 88 | 73 | 83 | 38 | 62 | 59 | 65
